# In article PMC8769072, “Proteome‐scale mapping of binding sites in the unstructured regions of the human proteome” (Molecular Systems Biology, 2022):
# Molecular target: TNKS 174-649, O95271
# Sequence (O95271 174-649): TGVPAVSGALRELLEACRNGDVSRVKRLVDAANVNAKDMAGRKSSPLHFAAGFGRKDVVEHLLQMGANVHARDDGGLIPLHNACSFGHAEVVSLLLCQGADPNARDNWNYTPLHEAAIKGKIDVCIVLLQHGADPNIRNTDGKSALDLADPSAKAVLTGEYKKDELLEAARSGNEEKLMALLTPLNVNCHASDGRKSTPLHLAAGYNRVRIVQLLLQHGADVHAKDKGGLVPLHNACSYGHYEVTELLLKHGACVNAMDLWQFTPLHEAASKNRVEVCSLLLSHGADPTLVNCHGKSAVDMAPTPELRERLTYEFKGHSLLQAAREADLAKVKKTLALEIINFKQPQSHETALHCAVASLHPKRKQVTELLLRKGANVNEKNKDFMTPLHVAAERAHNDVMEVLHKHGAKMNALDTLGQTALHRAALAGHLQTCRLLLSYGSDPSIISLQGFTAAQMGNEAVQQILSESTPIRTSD
row,Binder,selected by phage display
1,"DYVLTYNYEGRGSPAG [DSC3, Q14574]",confidence 2 (active)
2,"RQEALGAEHNSSALLP [AKAP13, Q12802]",confidence 3 (active)
3,"AQVLSQRLEAEGLSTL [LENG9, Q96B70]",confidence 2 (active)
4,"EERPEVLGQRSTDVVD [STK36, Q9NRP7]",confidence 2 (active)
5,"QERLIPLGHASKSAPM [ERRFI1, Q9UJM3]",confidence 2 (active)
6,"VTSSPIRGAGDGMETE [BLZF1, Q9H2G9]",confidence 2 (active)
7,"QYVTREPPEGSLLDVD [FAM83H, Q6ZRV2]",confidence 2 (active)
8,"VPGLGGPGESRHEPLG [HOXA13, P31271]",confidence 2 (active)
9,"SVLQPGIAMETRGLAD [CNGA3, Q16281]",confidence 2 (active)
10,"SPQFVGNLRESPLGQE [CCNH, P51946]",confidence 2 (active)
11,"IGRISAEGGEQVERVV [APOL2, Q9BQE5]",confidence 3 (active)
12,"LDMHTVTREEGEGMET [GCC2, Q8IWJ2]",confidence 3 (active)
13,"RVVDGAEMALPGLATQ [KIF26B, Q2KJY2]",confidence 2 (active)
14,"GGLDGPRLAIPGMDGG [PAN3, Q58A45]",confidence 3 (active)
15,"DIRGLAAGSAETLPAN [PPFIA1, Q13136]",confidence 2 (active)
16,"RTESIRWLIPGQEQEH [TXNDC15, Q96J42]",confidence 3 (active)

row,Binder,selected by phage display
1,"HGDGEVRQPPVGIAVA [BAHCC1, Q9P281]",confidence 2 (active)
2,"RGLVDGGEAVEARLRD [CGN, Q9P2M7]",confidence 3 (active)
3,"ERSSGDGEELERLTKP [SLC35A5, Q9BS91]",confidence 3 (active)
4,"LFLPRTEADGKSYVKY [ENDOG, Q14249]",confidence 4 (active)
5,QTIERMGSGVERMGPA,confidence 3 (active)
6,"REAPEGMASSLGALNL [CACNA1S, Q13698]",confidence 4 (active)
7,"AQQALERTPGDGLATM [THAP4, Q8WY91]",confidence 3 (active)
8,SVERMGSGIERMGPLG,confidence 4 (active)
9,"LPPAEAVRWAPVGAVA [RUNDC1, Q96C34]",confidence 4 (active)
10,"GGRTPAARDSIVREVI [MTHFD1L, Q6UB35]",confidence 2 (active)
11,"SLIERGAAAGSEDAVK [SPTAN1, Q13813]",confidence 2 (active)
12,"EPWLDRVIQGSSTSSS [DIP2A, Q14689]",confidence 3 (active)
13,"TLNERLAAEGQAIDGA [WDR37, Q9Y2I8]",confidence 3 (active)
14,"DELRMEPLGLEGLNML [CRTC2, Q53ET0]",confidence 3 (active)
15,"GGGPDRLEPEMVRMVV [NAB2, Q15742]",confidence 2 (active)
